# This is part of a sample that, as a whole, favours compounds with a hit. Of some 83,000 tested, about 20% had one in any assay.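 Each cell line was grown in a 96-well plate and treated with one concentration of compound for 48 hours. Values below 10 were considered active.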 Unmarked numbers belong to inactive results. The source made the active and inactive calls.
# Tested on: SNB-19 CNS
# Experiment: NCI-60 one-dose screen, 48 h (100 = growth as untreated, 0 = no growth, -100 = all killed)
# Conditions: 10 µM unless noted
# Experimental: Growth inhibition of the SNB-19 human tumor cell line is measured as a screen for anti-cancer activity. Cells are grown in 96 well plates and exposed to the test compound for 48 hours. Compounds are tested at a single concentration, which is 10^-5 M for most compounds. The reported endpoint is percent growth (GI% or GIPRCNT), where numbers from 0 - 100% represent growth inhibition, and numbers from -100% - 0 represent cell death. For example, a value of 40 represents 60% growth inhibition. A value of 0 means no net growth occurred over the course of the experiment. A value of -40 indicates 40% of cells at the beginning of the experiment died by the end of the experiment. A value of -100 means all cells are dead at the end of the experiment.
# NCI-60 Human Tumor Cell Lines Screen was performed using the standard one-dose NCI protocol, which is described in more detail at https://dtp.cancer.gov/discovery_development/nci-60/default.htm.
# Compounds with GIPRCNT values below 10 were considered active. Activity score was based on GIPRCNT using the following formula: […]
# Score is 0 for GIPRCNT values of 100 or above, 50 for GIPRCNT values of 0, and 100 for GIPRCNT values of -100.
row,Compound,growth
1,N#Cc1c(-c2ccccc2)cc(-c2ccc(Nc3nc(Nc4ccc(F)cc4)nc(Nc4ccc(F)cc4)n3)cc2)nc1N,91.7%
2,N#Cc1c(N)nc2c(C#N)c(NC(=O)c3ccccc3)nn2c1-c1ccccc1,89.6%
3,CCOC(=O)c1csc(NC(=O)COc2cccc(/C=C3\Oc4cc(OC)ccc4C3=O)c2)n1,83.4%
4,Cc1ccc(-c2cc3c(cc2O)C2CCCCC2(N2CCOCC2)O3)cc1 (stereo not given),98.7%
5,O=C(Nc1ccccc1)Nc1cccc(Oc2nnc(Cl)c3ccccc23)c1,9.64% (active)
6,CCN(CC)S(=O)(=O)c1cccc(-c2ccc3c(NC(=O)C4CC4)n[nH]c3c2)c1,30.6% [6.25 µM]
7,COc1ccc(OC)c2c1[nH]c(=O)c1c3ncccc3cn21,30.3%
8,NC(=N\N=C/c1cccc([N+](=O)[O-])c1)/C(N)=N\N=C/c1cccc([N+](=O)[O-])c1,105%
9,Cc1ccc(S(=O)(=O)Oc2cc(OS(=O)(=O)c3ccc(C)cc3)cc(OS(=O)(=O)c3ccc(C)cc3)c2)cc1,104%
10,O=C1Nc2ccccc2/C1=C/c1cn(C(=O)c2c(Cl)cccc2Cl)c2ccccc12,68.7%
11,COc1ccc2cc(-c3cc(OC)c(OC)c(OC)c3)c(=O)oc2c1,80.3%
12,Cc1cccc(-c2nc(N(C)c3ccc4ncsc4c3)c3ccccc3n2)n1,77.1%
13,Cc1ccc(C2SCC(=O)N2Cc2ccccc2)cc1 (stereo not given),98.9%
14,CCc1ccccc1-n1c(N)c(C#N)c(-c2ccc(N(C)C)cc2)c(C#N)c1=O,101%
15,O=C(NCCCNc1cc(-c2cn(-c3ccccc3)nc2-c2cccc(O)c2)ccn1)c1cccc(O)c1,79.7%
16,C=CCSc1nc2ccccc2cc1/C=N/O,89.3%
17,N#Cc1c(N)nc(NCCO)nc1-c1ccc(F)cc1,104%
18,COc1ccccc1CNCCCN1C(=O)c2ccc3c4c(ccc(c24)C1=O)C(=O)N(CCCNCCCCN)C3=O,-57.8% (active)
19,Nc1nc(N)c2c(n1)NC(c1ccccc1)C1CCc3ccccc3C1=N2 (stereo not given),67.2%
20,NC(N)=Nc1nc2ccccc2n2c1nc1ccccc12,38.8%

row,Compound,growth
1,CNC(=O)NCC1OC(n2cnc3c(NC(=O)Nc4ccccc4)ncnc32)C(O[Si](C)(C)C(C)(C)C)C1CC(=O)N(C)OC (stereo not given),37.2%
2,CCCCn1c(=O)c2c(nc(NCCc3ccc(O)c(O)c3)n2CCC)n(CCCC)c1=O,92.3%
3,CCN1CCN(c2nc(C)cc(NCc3cc(Nc4ccnc5cc(Cl)ccc45)ccc3F)n2)CC1,34.7%
4,NC(=O)c1ccc[n+]([C@@H]2O[C@H](COP(=O)([O-])OP(=O)(O)OC[C@H]3O[C@@H](n4cnc5c(N)ncnc54)[C@H](O)[C@@H]3O)[C@@H](O)[C@H]2O)c1,110%
5,COc1ccc(-c2nc(SCCC(C)C)nc(N/N=C\c3cccc(Cl)c3)c2C#N)cc1,76.2%
6,COc1cccc(-c2nc3sccn3c2-c2ccnc(NCCNS(=O)(=O)c3cccc(Cl)c3)c2)c1,65%
7,C=C1C(=O)O[C@H]2[C@H]1CC/C(COC(=O)C(=O)c1c[nH]c3ccc(OC)cc13)=C\CC[C@@]1(C)O[C@@H]21,-17.6% (active)
8,COc1cccc(Nc2nccc(Nc3ccc4[nH]ncc4c3)n2)c1,24.1%
9,C=C1C(=O)O[C@H]2[C@H]1CC/C(CNC(=O)/C=C/c1ccc(Cl)cc1Cl)=C\CC[C@@]1(C)O[C@@H]21,37.4%
10,Cc1ccc(C(=O)CSc2nc(-c3ccc(Br)cc3)c(C#N)c(=O)[nH]2)cc1,96.7%
11,CN(C)CCC=C1c2ccccc2C(C)(C)c2ccccc21,86.1%
12,CCN(CC)CCCCCCNc1cc(OC)c(Cl)c2cccnc12,96.4%
13,CN(C)c1ccc(-c2cc(-c3ccc(Nc4nc(Nc5ccc(Cl)cc5)nc(Nc5ccc(Cl)cc5)n4)cc3)no2)cc1,65.7%
14,CCSC1=NC2C(N(CC)C(=O)N2CC)N1/N=C/C=C/c1ccccc1[N+](=O)[O-] (stereo not given),22.1%
15,N#Cc1c(-c2cccc(Cl)c2)cc(-c2cccc(Cl)c2)[nH]c1=O,71.6%
16,COc1ccc2[nH]c(O)c(/C=c3/cc4c(c(-c5ccc(F)c(OC)c5)n3)=Nc3ccccc3-4)c2c1,47.6%
17,N#C/C(=C\c1ccc(Br)cc1)n1nnc2cc(F)c(F)cc21,50.5%
18,CC(=O)c1ccc(NCC(=O)Nc2ccccn2)cc1,100%
19,Cn1cc2c(c1)-c1nc(Nc3ccccc3)ncc1CC2,69.4%
20,CC1(C)CC(=O)C2=C(C1)N(c1ccc(OC(F)(F)F)cc1)C(N)=C(C#N)C2c1ccc(Cl)cc1 (stereo not given),57.4%
